# The source made the active and inactive calls. Unless noted, how the calls were made is not given here.
# Columns and labels:
# [1] = system: XIP peptide (Xip251-270) binding; experiment: XIP fragment 251-270 binding compounds – biochemical, small-molecule microarray, fluorescence 635/667 nm, 0.1 µg/mL protein, primary screen (AID 1182); details: fluorescent protein binding, 635 nm, higher = more signal, called active from +8 up or from −8 down
# [2] = system: XIP peptide (Xip251-270); experiment: compounds binding XIP fragment 251-270 – biochemical, small-molecule microarray, fluorescence 635/667 nm, 0.5 µg/mL protein, primary screen (AID 1183); details: fluorescence 635 nm, higher = more signal
# [3] = blood-stage malaria parasite viability loss – strain 3D7, DAPI fluorescence, 100 nL, primary screen (AID 1184);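 further: parasites grown inside human red blood cells in medium with human serum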; details: P. falciparum 3D7 growth, 3 d, higher = more signal
# [4] = biological target: Homeobox protein Hox-A13 (Mus musculus) (UniProt Q62424); experiment: disruptors of Hoxa13 oligonucleotide interaction – biochemical, fluorescence polarization, labeled oligonucleotide, primary screen (AID 1185); details: Hoxa13:DNA binding, 15 min, higher = more signal, called active from +8 up or from −8 down
# [5] = blockers of DNA damage checkpoint Chk1 activation – imaging, HeLa, hydroxyurea, phospho-Chk1 antibody, percent positive cells, primary screen (AID 1186); details: hydroxyurea-induced phospho-Chk1 immunofluorescence imaging, higher = more signal
# [6] = blockers of DNA damage checkpoint Chk1 activation – imaging, HeLa, hydroxyurea, phospho-Chk1 nuclear intensity, primary screen (AID 1187); details: hydroxyurea-induced phospho-Chk1 immunofluorescence imaging, higher = more signal
# Homeobox protein Hox-A13 (Mus musculus), sequence (Q62424 whole entry, looked up): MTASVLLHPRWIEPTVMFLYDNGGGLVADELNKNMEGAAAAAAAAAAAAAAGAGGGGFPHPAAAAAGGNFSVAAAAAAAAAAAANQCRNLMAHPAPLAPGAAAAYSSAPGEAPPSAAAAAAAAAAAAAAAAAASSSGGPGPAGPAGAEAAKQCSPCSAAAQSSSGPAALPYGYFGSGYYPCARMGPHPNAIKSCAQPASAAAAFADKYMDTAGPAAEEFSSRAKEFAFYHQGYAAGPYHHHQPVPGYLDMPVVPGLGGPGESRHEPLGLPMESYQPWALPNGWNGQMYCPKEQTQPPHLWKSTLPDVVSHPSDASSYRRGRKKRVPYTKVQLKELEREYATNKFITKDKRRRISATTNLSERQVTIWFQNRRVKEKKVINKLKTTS
SMILES,composite z-score [1],composite z-score [2],z-score [3],z-score [4],z-score [5],z-score [6]
COCCOC(=O)N1C(=O)[C@@]2(c3cc(C#Cc4ccc(OC)cc4)ccc31)[C@H](c1ccc(O)cc1)N1[C@H](c3ccccc3)[C@H](c3ccccc3)OC(=O)[C@H]1[C@@H]2C(=O)NC[C@H](O)c1ccccc1,0.27 (inactive),0.77,-1.66,-0.934 (inactive),-0.192 (inactive),0.249 (inactive)
C=CC[C@]1(C(=O)N2CCCCC2)N=C(c2ccc(OCCCO)cc2)O[C@H]1c1ccccc1,0.754 (inactive),0.807,-2.03,-5.69 (inactive),-0.0473 (inactive),0.452 (inactive)
CCOC(=O)[C@H]1C/C=C/C[C@H](C(=O)OCC)C(=O)O[C@H]2[C@@H](OC)O[C@H](CO)[C@@H](OC(=O)Nc3cccc(F)c3)[C@@H]2OC1=O,1.17 (inactive),0.526,-1.73,-2.16 (inactive),-0.197 (inactive),-0.145 (inactive)
O=C1O[C@@H](c2ccccc2)[C@@H](c2ccccc2)N2[C@@H](c3ccc(OCCO)cc3)[C@]3(C(=O)Nc4ccccc43)[C@@H](C(=O)NC[C@H](O)c3ccccc3)[C@H]12,1.29 (inactive),0.345,0.0884,-5.41 (inactive),0.167 (inactive),0.696 (inactive)
C=CCNC(=O)[C@@H]1[C@H]2C(=O)O[C@H](c3ccccc3)[C@H](c3ccccc3)N2[C@H](c2ccc(OCCO)cc2)[C@@]12C(=O)Nc1ccc(C#CCCO)cc12,0.95 (inactive),0.77,-1.02,-3.63 (inactive),0.0523 (inactive),0.205 (inactive)
O=C1NC(=O)C2C1C=CC(C(O)Cc1ccccc1)N2Nc1ccc(Cl)cc1Cl (configuration not stated),0.0966 (inactive),-0.474,0.17,-5.64 (inactive),0.985 (inactive),1.09 (inactive)
CN1C2C=C(CCCO)C(C3C(=O)N(C(N)=O)C(=O)C32)C1c1ccc(CN2CCCC2)cc1 (configuration not stated),0.276 (inactive),0.297,0.446,-5.26 (inactive),0.0965 (inactive),-0.0741 (inactive)
C=CCC(OC(C)=O)[C@@H]1[C@@H](N(Cc2ccc(-c3cccc(C(F)(F)F)c3)o2)C(=O)c2ccc(-c3ccccc3)cc2)c2cc(OCCCO)ccc2N1C(=O)c1ccc(-c2ccccc2)cc1 (some centres not stated),-0.462 (inactive),-1.09,-0.29,-0.737 (inactive),0.216 (inactive),0.187 (inactive)
COCCOC(=O)N1C(=O)[C@@]2(c3cc(C#Cc4ccc(OC)cc4)ccc31)[C@H](c1ccccc1OCCO)N1[C@H](c3ccccc3)[C@H](c3ccccc3)OC(=O)[C@H]1[C@@H]2C(=O)N1CCN(c2ncccn2)CC1,-0.349 (inactive),0.59,-1.86,0.484 (inactive),0.0768 (inactive),0.273 (inactive)
CCCC[C@@H]1C[C@H]1[C@@H](NC(=O)c1ccco1)c1ccc(C(=O)OC)cc1,-0.687 (inactive),-0.16,-0.941,0.198 (inactive),0.29 (inactive),0.0944 (inactive)
C=CCC(OC(C)=O)[C@@H]1[C@@H](N(Cc2ccc(-c3ccccc3)cc2)C(=O)Cc2ccc(F)cc2)c2cc(OCCCO)ccc2N1C(=O)c1ccc(-c2ccccc2)cc1 (some centres not stated),-0.142 (inactive),0.166,-1.9,-0.778 (inactive),-0.517 (inactive),-0.285 (inactive)
CN(C)CCCCCCNC(=O)[C@@H]1C[C@@H]2C(=O)N[C@@H](CCCCN)C(=O)N2[C@@H]1c1cccc(OCCO)c1,3.64 (inactive),0.944,0.0037,-1.47 (inactive),-1.14 (inactive),-0.785 (inactive)
CN(C)CCCNC(=O)[C@@]1(C)c2ccccc2C(=O)N(Cc2cc(F)cc(C(F)(F)F)c2)[C@H]1c1ccc(CO)cc1,-0.55 (inactive),-0.114,-0.809,-2.15 (inactive),0.0595 (inactive),0.121 (inactive)
C=CCOC(=O)[C@H]1[C@@H]2C(=O)O[C@@H](c3ccccc3)[C@@H](c3ccccc3)N2[C@@H](c2ccc(OCCOC(=O)[C@@H]3C[C@@H]4C(=O)N[C@@H](CCCCN(C)C)C(=O)N4[C@@H]3c3ccc(O)cc3)cc2)[C@]12C(=O)Nc1ccc(I)cc12,1.74 (inactive),0.805,-0.174,6.34 (inactive),0.936 (inactive),0.679 (inactive)
C=C(C)C1C(=C)CN([C@H](CO)c2ccccc2)C1=O (some centres not stated),-0.389 (inactive),-0.149,-0.977,-2.61 (inactive),-0.347 (inactive),-0.339 (inactive)
C=CC[C@]1(C(=O)NCCCOC)N=C(c2ccc(OCCCO)cc2)O[C@H]1c1ccccc1N=[N+]=[N-],0.403 (inactive),0.707,-1.99,-3.07 (inactive),-0.432 (inactive),0.0181 (inactive)
C=C[C@H](COC(C)=O)N(C(=O)OC(C)(C)C)S(=O)(=O)c1ccc(Br)cc1,0.252 (inactive),-0.263,1.18,-2.87 (inactive),-0.255 (inactive),0.0038 (inactive)
COC(=O)[C@@]1(Cc2ccccc2)[C@H]2c3cc(C(=O)N(C)C)n(CCSCCO)c3C[C@H]2CN1C(=O)c1ccccc1,0.115 (inactive),0.443,-0.522,-4.76 (inactive),0.585 (inactive),0.248 (inactive)
O=C1OCCC/C=C\[C@H]2OC34C=CCN(c5ccc6ccccc6c5)C(=O)[C@H]3N(CCCCCCO)C(=O)[C@@H]4C12 (some centres not stated),0.346 (inactive),0.0339,-0.577,-5.08 (inactive),-0.833 (inactive),-0.428 (inactive)
Cc1ccc(C(C)CC(O)C2C=CC3C(=O)N(C)C(=O)C3N2NC(=O)OC(C)(C)C)o1 (configuration not stated),3.24 (inactive),0.709,0.556,-3.33 (inactive),-0.158 (inactive),-0.168 (inactive)
C=CCC(OC(C)=O)[C@@H]1[C@@H](N(Cc2ccc(-c3cccc(C(F)(F)F)c3)o2)C(=O)Cc2ccc(F)cc2)c2cc(OCCCO)ccc2N1C(=O)Cc1ccc(OC)cc1 (some centres not stated),0.664 (inactive),-0.0147,-1.61,-1.69 (inactive),0.0521 (inactive),0.633 (inactive)
CCOC(=O)C[C@H]1[C@H](OC(=O)Cc2ccc3c(c2)OCO3)[C@@H](NC(=O)c2ccc(-c3ccccc3)cc2)c2cc(OCCCO)ccc2N1C(=O)c1ccc2ccccc2n1,-0.458 (inactive),0.447,-2.38,-1.61 (inactive),0.455 (inactive),0.46 (inactive)
CC(C)c1ccc(NN2C(C(O)c3cc(C(F)(F)F)cc(C(F)(F)F)c3)C=CC3C(=O)N(c4ccccc4)C(=O)C32)cc1 (configuration not stated),0.544 (inactive),0.641,-0.764,-3.49 (inactive),0.652 (inactive),0.417 (inactive)
O=C1O[C@@H](c2ccccc2)[C@@H](c2ccccc2)N2[C@@H](c3ccccc3OCCO)[C@]3(C(=O)Nc4ccc(C#CC5=CCCCC5)cc43)[C@@H](C(=O)Nc3nc4ccccc4s3)[C@H]12,0.705 (inactive),0.824,-2.09,-12.1 (active),-0.183 (inactive),-0.161 (inactive)
CC(C)OC(=O)C=C1C[C@@H](c2ccccc2C(F)(F)F)O[C@@H](c2ccccc2C(F)(F)F)O1,-0.245 (inactive),-0.277,-1.82,0.189 (inactive),-0.319 (inactive),-0.595 (inactive)
COc1ccc(C(O)C2C=CC3C(=O)N(c4ccccc4)C(=O)C3N2Nc2ccccc2F)cc1OCc1ccccc1 (configuration not stated),1.26 (inactive),0.698,-0.193,-0.0495 (inactive),-0.75 (inactive),-1.22 (inactive)
COc1ccc(CCNC(=O)[C@@H]2c3ccccc3C(=O)N(C3Cc4ccccc4C3)[C@H]2c2ccc(CO)cc2)cc1,1.14 (inactive),0.219,-0.268,-3.47 (inactive),-0.222 (inactive),-0.28 (inactive)

# From PubChem BioAssay
